Assay [1] is described as follows: E. coli DRC41 culture turbidity changes, primary screen, E. coli filamentation inducer project, strain DRC41, OD650, 48 h (AID 1152).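 Note: E. coli MC1000 strain DRC41 lacking acrAB efflux pump and sulA.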 To be noted: E. coli DRC41 (acrAB sulA), higher = more signal, called active from +8 up or from −8 down.
A short description of assay [2]: small-molecule binders of probe aLefty1, primary screen, biochemical, small-molecule microarray, 635/667 nm fluorescence (AID 1153).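 Note: score merges spot fluorescence with signal-to-noise ratio from the scanned slide images.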 Conditions: higher = more signal.
Assay [3] is described as follows: PSAC antagonists in infected red cells, primary screen, cell-based, P. falciparum Indochina, OD700, 1 h (AID 1154). Conditions: P. falciparum Indochina infected RBC osmotic lysis, higher = more signal, called active from +8 up or from −8 down.
Assay [4] in a line: PSAC antagonists in infected red cells, primary screen, cell-based, P. falciparum Indochina, OD700, 2 h (AID 1155).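 Note: lysis reports solute entry through the parasite surface anion channel PSAC; channel blockers reduce lysis of infected cells.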 To be noted: P. falciparum Indochina infected erythrocytes, osmotic lysis OD700; higher = more signal, called active from +8 up or from −8 down.
Assay [5] in a line: osmotic lysis modulators in infected erythrocytes, primary screen, PSAC antagonist project, cell-based, P. falciparum Indochina, OD700, 3 h (AID 1156). To be noted: higher = more signal, called active from +8 up or from −8 down.
The nature of assay [6]: PSAC antagonists in infected red cells, primary screen, cell-based, P. falciparum Indochina, OD700, 18 h (AID 1157). Conditions: P. falciparum Indochina infected erythrocytes, osmotic lysis OD700, 18 h; higher = more signal, called active from +8 up or from −8 down.
A short description of assay [7]: modulators of S6 phosphorylation in cells, primary screen, cell-based, A549, cytoblot, luminescence, serum-stimulated (AID 1158).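 Note: serum-stimulated A549 lung adenocarcinoma cells; signal is phosphorylated S6 detected by cytoblot immunostaining with HRP secondary.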 Conditions: A549 phospho-S6 cytoblot, 5 h, higher = more signal.
Assay [8] deals with NADPH oxidase 2 (Homo sapiens) (UniProt P04839). The experiment in a line: NOX2-dependent H2O2 signal modulators, primary screen, NOX inhibitor project, cell-based, HEK293-NOX2, PMA-stimulated, Amplex Red fluorescence (AID 1159). Note: test concentration not given here. Conditions: 45 min, higher = more signal, called active from +8 up or from −8 down.
NADPH oxidase 2 (Homo sapiens), sequence (P04839 whole entry, looked up): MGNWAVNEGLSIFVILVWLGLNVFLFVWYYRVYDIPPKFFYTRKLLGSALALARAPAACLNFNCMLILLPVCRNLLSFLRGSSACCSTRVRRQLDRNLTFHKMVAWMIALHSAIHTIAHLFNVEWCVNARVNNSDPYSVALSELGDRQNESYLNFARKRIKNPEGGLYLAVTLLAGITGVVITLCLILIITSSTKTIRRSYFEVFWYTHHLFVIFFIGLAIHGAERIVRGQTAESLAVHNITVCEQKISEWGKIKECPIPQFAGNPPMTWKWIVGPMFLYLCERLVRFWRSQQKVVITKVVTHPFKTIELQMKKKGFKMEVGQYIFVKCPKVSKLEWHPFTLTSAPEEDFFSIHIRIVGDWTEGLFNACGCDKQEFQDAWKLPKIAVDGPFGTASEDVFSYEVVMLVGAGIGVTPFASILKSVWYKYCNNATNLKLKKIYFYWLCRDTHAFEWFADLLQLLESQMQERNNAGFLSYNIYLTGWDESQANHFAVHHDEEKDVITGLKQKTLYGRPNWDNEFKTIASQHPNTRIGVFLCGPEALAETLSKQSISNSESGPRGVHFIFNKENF
Assay [9] has as its target NADPH oxidase 4 (Homo sapiens) (UniProt Q9NPH5). As to the kind of experiment: NOX4-dependent H2O2 signal modulators, primary screen, NOX inhibitor project, cell-based, HEK293-NOX4, tetracycline-induced, Amplex Red fluorescence (AID 1160). Conditions: 45 min, higher = more signal, called active from +8 up or from −8 down.
In assay [10] the target is NADPH oxidase 5 (Homo sapiens) (UniProt Q96PH1). As to the kind of experiment: NOX5-dependent H2O2 signal modulators, primary screen, NOX inhibitor project, cell-based, HEK293-NOX5, Amplex Red fluorescence (AID 1161). Conditions: HEK293-NOX5, ionomycin, 45 min, higher = more signal.
NADPH oxidase 5 (Homo sapiens), sequence (Q96PH1 whole entry, looked up): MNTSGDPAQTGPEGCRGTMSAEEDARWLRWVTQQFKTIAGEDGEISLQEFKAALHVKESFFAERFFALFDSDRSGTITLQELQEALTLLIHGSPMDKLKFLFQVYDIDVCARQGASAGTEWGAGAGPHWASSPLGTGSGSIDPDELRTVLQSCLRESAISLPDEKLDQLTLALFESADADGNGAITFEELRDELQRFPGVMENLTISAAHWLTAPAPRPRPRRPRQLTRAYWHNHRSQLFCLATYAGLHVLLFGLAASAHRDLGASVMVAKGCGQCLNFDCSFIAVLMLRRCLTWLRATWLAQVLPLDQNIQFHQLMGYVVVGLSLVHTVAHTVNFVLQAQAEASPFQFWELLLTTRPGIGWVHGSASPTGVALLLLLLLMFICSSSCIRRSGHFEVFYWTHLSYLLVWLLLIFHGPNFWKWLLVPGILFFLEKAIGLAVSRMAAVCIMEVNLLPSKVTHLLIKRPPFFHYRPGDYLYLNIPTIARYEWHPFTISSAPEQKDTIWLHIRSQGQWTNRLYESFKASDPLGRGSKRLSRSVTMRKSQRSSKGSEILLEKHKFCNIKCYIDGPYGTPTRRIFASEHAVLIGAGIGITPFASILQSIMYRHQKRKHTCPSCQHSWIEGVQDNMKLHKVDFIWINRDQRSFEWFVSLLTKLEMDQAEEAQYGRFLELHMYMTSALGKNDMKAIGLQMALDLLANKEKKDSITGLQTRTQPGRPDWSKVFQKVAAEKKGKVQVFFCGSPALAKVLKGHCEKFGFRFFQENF
Assay [11] in a line: A549 cell viability effects, profiling panel, calcein-AM fluorescence, 48 h, basal (AID 1162). Note: test concentration not given here. To be noted: higher = more signal.
A short description of assay [12]: adipocyte viability effects, profiling panel, cell-based, 3T3-L1 adipocytes, calcein-AM fluorescence, 48 h, basal (AID 1163). Note: test concentration not given here. To be noted: 3T3-L1 adipocytes viability, higher = more signal.
Assay [13] can be described thus: HepG2 cell viability effects, profiling panel, calcein-AM fluorescence, 48 h, basal (AID 1164). Note: test concentration not given here. Conditions: higher = more signal.
Assay [14] can be described thus: MM1S cell viability effects, profiling panel, calcein-AM fluorescence, 48 h, basal (AID 1165).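 Note: viability of MM1S multiple myeloma cells under basal unstimulated conditions; test concentration not given here.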 Conditions: higher = more signal.
Assay [15] can be described thus: basal RPMI8226 viability, no added stimulus, profiling panel, cell-based, calcein-AM fluorescence, 48 h, PK04 Diversity Set (AID 1166).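 Note: cells grown under basal conditions without added stimulus; test concentration not given here.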 To be noted: RPMI8226 myeloma viability, higher = more signal.
A short description of assay [16]: basal HepG2 mitochondrial membrane potential changes, profiling panel, cell-based, JC-1 fluorescence, 24 h, 100 nL compound (AID 1167). Note: test concentration not given here. To be noted: higher = more signal.
Assay [17] is described as follows: basal 3T3-L1 adipocyte mitochondrial potential changes, profiling panel, cell-based, JC-1 fluorescence, 3T3-L1 adipocytes, 24 h, 100 nL compound (AID 1168). Note: test concentration not given here. To be noted: JC-1 mitochondrial fluorescence, higher = more signal, called active from +8 up or from −8 down.
Assay [18] is described as follows: basal RPMI8226 mitochondrial membrane potential changes, profiling panel, cell-based, JC-1 fluorescence, 24 h, 100 nL compound (AID 1169). Note: test concentration not given here. To be noted: RPMI8226 myeloma, JC-1 mitochondrial potential fluorescence, higher = more signal.
Assay [19] can be described thus: basal MM1S mitochondrial membrane potential changes, profiling panel, cell-based, JC-1 fluorescence, 24 h, 100 nL compound (AID 1170). Note: test concentration not given here. To be noted: higher = more signal.
Assay [20] in a line: A549 lung cancer cell viability effects, profiling panel, resazurin fluorescence, 24 h, PK04 Diversity Set (AID 1171). Note: test concentration not given here. To be noted: higher = more signal, called active from +8 up or from −8 down. On the technique in general: Resazurin is reduced to fluorescent resorufin, in cell work by metabolically active cells.

SMILES strings stand for the structures. Calls of active or inactive are those of the source.

NADPH oxidase 4 (Homo sapiens), sequence (Q9NPH5 whole entry, looked up): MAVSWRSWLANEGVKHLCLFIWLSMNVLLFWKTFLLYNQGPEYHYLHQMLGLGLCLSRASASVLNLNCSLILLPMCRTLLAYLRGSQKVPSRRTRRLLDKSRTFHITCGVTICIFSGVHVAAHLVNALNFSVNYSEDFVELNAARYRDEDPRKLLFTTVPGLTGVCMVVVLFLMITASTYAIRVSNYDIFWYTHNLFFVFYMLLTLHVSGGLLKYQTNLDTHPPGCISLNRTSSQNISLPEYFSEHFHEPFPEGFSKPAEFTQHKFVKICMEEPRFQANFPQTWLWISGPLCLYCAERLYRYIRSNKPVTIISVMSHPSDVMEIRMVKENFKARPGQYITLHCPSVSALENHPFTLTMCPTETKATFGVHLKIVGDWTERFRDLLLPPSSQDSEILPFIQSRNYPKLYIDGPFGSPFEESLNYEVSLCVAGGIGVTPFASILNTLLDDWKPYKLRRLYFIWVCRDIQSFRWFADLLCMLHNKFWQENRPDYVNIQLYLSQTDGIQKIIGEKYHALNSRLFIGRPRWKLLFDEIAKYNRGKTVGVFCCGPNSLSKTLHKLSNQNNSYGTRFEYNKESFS

In the case of `C#CCN(Cc1ccccc1Br)C(/C=C/c1ccccc1)CO` (stereo not given), the z-score in assay [1] was -0.585 (inactive); in assay [3], 12.5 (active); in assay [4], 2.61 (inactive); in assay [5], -1.31 (inactive); in assay [6] it was 0.696 (inactive); in assay [7], -0.188. Further, the z-score in [8] is 0.28 (inactive); in [9] it was -0.157 (inactive); in assay [10], -2.02; in [11], -3.65; in assay [12], -0.011; in [13] it was -3.95. For the same compound, the z-score in assay [14] was -3.26; in assay [15], -4.12; in [16], -2.83; in assay [17], 0.165 (inactive); in assay [18], -1.2; in [19], -1.21. Also, in assay [20], the z-score is -0.411 (inactive). The compound also displayed a composite z-score in assay [2] of -0.226.

On to `CCCCCCC#C[Si](O[C@H](c1ccccc1)c1cn([C@H](CO)Cc2ccccc2)nn1)(C(C)C)C(C)C`, for which the z-score in [1] was 2.03 (inactive); in assay [3], 0.704 (inactive); in [4], 0.268 (inactive); in assay [5], -0.55 (inactive); in [6] it was 0.602 (inactive); in assay [7], 0.447. Moreover, the z-score is -1.25 (inactive) in [8]; -0.227 (inactive) in [9]; -2.2 in assay [10]; 1.77 in assay [11]; -0.121 in assay [12]; -0.407 in assay [13]. The z-score in [14] was -0.178; in assay [15], -0.542; in [16] it was 0.338; in [17] it was -0.94 (inactive); in [18], -0.229; in assay [19], -1.75. Moreover, the z-score in assay [20] was 0.419 (inactive). Also, the composite z-score in assay [2] is -0.217.

Consider `CN1C(=O)C2C=CC(C(O)c3cc(C(F)(F)F)cc(C(F)(F)F)c3)N(N3CCCCC3)C2C1=O` (stereo not given), for which the z-score in [1] was -0.78 (inactive); in assay [3] it was 1.2 (inactive); in [4], 0.968 (inactive); in assay [5] it was 0.859 (inactive); in assay [6] it was 0.999 (inactive); in assay [7] it was -1.08. Moreover, the z-score in [8] is 0.00363 (inactive); in assay [9], -0.651 (inactive); in assay [10], 1.01; in assay [11], 0.704; in [12] it was 0.421; in [13] it was 0.499. The z-score in assay [14] is -1.02; in assay [15], -0.533; in assay [16], -0.672; in assay [17] it was -0.205 (inactive); in assay [18], 0.462; in assay [19], -0.444. In [20], the z-score was 0.113 (inactive). This compound had a composite z-score in [2] of 0.349.

On to `C[C@@]1([C@@H](NC(=O)c2ccccc2)c2ccc(-c3ccccc3)cc2)C[C@H]1C1CCCCC1`, for which the z-score was -2.22 (inactive) in assay [1]; -0.118 (inactive) in assay [3]; 0.28 (inactive) in assay [4]; 0.833 (inactive) in assay [5]; 0.888 (inactive) in assay [6]; 0.994 in assay [7]. Further, the z-score is -0.658 (inactive) in assay [8]; -1.06 (inactive) in assay [9]; -0.782 in [10]; -1.35 in [11]; -0.502 in assay [12]; -0.687 in [13]. Moreover, the z-score in assay [14] was -0.646; in assay [15], -1.28; in [16] it was -0.964; in assay [17], -1.22 (inactive); in [18], 0.318; in assay [19] it was -0.308. Besides, in assay [20], the z-score was -1.2 (inactive). The composite z-score in [2] is 0.476.

With `CC(C)N1C(=O)[C@@]2(Cc3ccccc31)c1ccccc1C(=O)N(C1CCCCC1)[C@H]2c1ccc(CO)cc1`, the z-score was 0.04 (inactive) in assay [1]; 0.206 (inactive) in assay [3]; 0.195 (inactive) in assay [4]; 0.516 (inactive) in [5]; 0.378 (inactive) in [6]; 0.0252 in assay [7]. The z-score in [8] was 0.111 (inactive); in [9], 0.217 (inactive); in assay [10], -0.638; in assay [11], -0.0998; in assay [12] it was 0.0621; in assay [13], -0.775. Moreover, the z-score in [14] is -0.546; in assay [15], 0.0484; in [16], 0.095; in [17] it was 0.327 (inactive); in assay [18], 0.378; in [19], -1.79. In addition, in [20], the z-score was 2.32 (inactive). The composite z-score in [2] is -0.101.

With `CN(C)C(=O)[C@]1(Cc2ccccc2N=[N+]=[N-])N=C(c2ccc(OCCCO)cc2)O[C@@H]1c1ccccc1`, the z-score in [1] is 0.327 (inactive); in assay [3], 30.2 (active); in assay [4], 27.5 (active); in assay [5], 2.4 (inactive); in [6], 2.53 (inactive); in [7], 1.38. The z-score in [8] was -0.906 (inactive); in [9], -0.433 (inactive); in [10], -1.67; in [11], -0.54; in assay [12] it was -0.958; in assay [13] it was 0.351. Moreover, the z-score in assay [14] was -1.02; in assay [15] it was -2.57; in assay [16], 0.397; in assay [17], 0.6 (inactive); in [18] it was -1.1; in [19], -1.27. For the same compound, the z-score in assay [20] was -0.32 (inactive). In [2], this compound yielded a composite z-score of 0.112.

`C=C(C)C1C(=C)CN([C@H](CO)c2ccccc2)C1=O` (stereo not given in full): the z-score in assay [1] was -1.08 (inactive); in assay [3], 0.391 (inactive); in assay [4], 0.497 (inactive); in [5] it was 0.711 (inactive); in assay [6], -0.0396 (inactive); in [7], -0.272. In addition, the z-score in assay [8] was 1.98 (inactive); in assay [9], 0.998 (inactive); in assay [10], -0.846; in assay [11] it was -0.488; in assay [12], 0.783; in assay [13], -0.764. Also, the z-score is 0.0188 in [14]; -2.01 in assay [15]; -0.113 in [16]; 0.113 (inactive) in assay [17]; -0.175 in assay [18]; -0.761 in [19]. Also, the z-score in [20] is 1.02 (inactive). In assay [2], the composite z-score was -0.285.

For the compound `O=C1c2ccccc2[C@](Cc2ccccc2I)(C(=O)NC2CC2)[C@H](c2ccc(CO)cc2)N1Cc1ccccc1`, the z-score was -0.102 (inactive) in assay [1]; 5.07 (inactive) in [3]; 0.602 (inactive) in [4]; 1.67 (inactive) in assay [5]; 0.181 (inactive) in assay [6]; -0.132 in assay [7]. The z-score was -0.163 (inactive) in [8]; -0.127 (inactive) in assay [9]; -0.768 in assay [10]; 0.465 in assay [11]; -0.241 in assay [12]; -0.236 in assay [13]. The z-score is -0.349 in [14]; -0.253 in [15]; 0.478 in assay [16]; 0.174 (inactive) in assay [17]; -0.679 in [18]; 0.00466 in assay [19]. In addition, the z-score in [20] was 1.47 (inactive). The compound also came in with a composite z-score in assay [2] of 0.284.

Consider `C=CCOC(=O)[C@H]1[C@@H]2C(=O)O[C@@H](c3ccccc3)[C@@H](c3ccccc3)N2[C@@H](c2ccc(OCCOC(=O)[C@H]3C[C@H]4C(=O)N5CCC[C@H]5C(=O)N4[C@H]3c3ccc(O)cc3)cc2)[C@]12C(=O)Nc1ccccc12`, for which the z-score in assay [1] was -0.827 (inactive); in assay [3], 1.72 (inactive); in assay [4], 1.25 (inactive); in [5], 1.58 (inactive); in assay [6], 0.889 (inactive); in assay [7], -0.352. Also, the z-score is 2.25 (inactive) in assay [8]; 1.39 (inactive) in assay [9]; 1.87 in [10]; -0.45 in assay [11]; 1.46 in assay [12]; 0.226 in assay [13]. The z-score was -0.0596 in assay [14]; -0.653 in [15]; -1.37 in [16]; 1.22 (inactive) in assay [17]; -0.515 in [18]; -0.857 in assay [19]. Also, in assay [20], the z-score is 0.315 (inactive). Further, the composite z-score in assay [2] was 0.227.

The values above are taken from PubChem BioAssay.
